Out of some 290,000 compounds screened, about 2,000 (0.69%) were called active. Only a selection was taken, and actives are over-represented in it overall. A number with no mark means an inactive call. Cut-off read from the data, not from the text of the source: active = activity change below about -30%; inactive = the rest, inconclusive results apart.

Among the data in PubChem BioAssay AID2472 (National Center for Advancing Translational Sciences (NCATS), 2010) are activity change, negative = inhibition values, retold here.
% is set by controls: 0 for no effect and ±100 for the full control effect.

The nature of this assay: qHTS Assay for Inhibitors of Fructose-1,6-bisphosphate Aldolase from Giardia Lamblia: Coupling assay counterscreen. The conditions noted are these: coupling enzyme system counterscreen, AmpLite Red fluorescence; at 58.2 µM (top of the series). The procedure, abridged:
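First, compound is pin-transferred into glyceraldehyde-3-phosphate coupling-enzyme reagent at 57.5 uM final and held 10 min at RT. Next, substrate, coupling system and AmpLite Red are added. After 20 min RT, fluorescence (525/598 nm) is read.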
(Quantitative high-throughput screening tests each substance at several concentrations.)
Consider `N#CC1=C(N)Oc2n[nH]c(CSc3ccccc3)c2C12C(=O)Nc1ccccc12` (stereo not drawn), for which the activity change, negative = inhibition is -1.05%.

As for `COc1ccc(OC)c(C(c2nnnn2C(C)(C)C)N2CCc3ccccc3C2)c1` (stereo not drawn), the activity change, negative = inhibition is -0.0178%.

Turning to `O=S(=O)(Nc1ccc2cn[nH]c2c1)c1ccccc1`, the activity change, negative = inhibition was -8.07%.

Regarding `COc1cccc(-n2cc3c(c2-c2ccccc2)c(=O)n(C)c(=O)n3C)c1`, the activity change, negative = inhibition was -16.5%.

For the compound `Cc1[nH][nH]c(=O)c1C(c1ccc(-c2ccc(Cl)cc2)o1)c1c(C)[nH][nH]c1=O`, the activity change, negative = inhibition is -48.6% (active).

For `O=[N+]([O-])c1ccc(O)c(/C=N/Nc2ccccc2[N+](=O)[O-])c1`, the activity change, negative = inhibition was 0.257%.

With `COc1cccc(CN(C)C(=O)CC23CC4CC(CC(C4)C2)C3)c1OC`, the activity change, negative = inhibition was -1.24%.

Consider `COc1ccc(CC(=O)NCC(=O)N/N=C/c2cc(Br)ccc2OC)cc1`, for which the activity change, negative = inhibition was -33.8% (active).

With `CN(C)c1ccc(NC(=O)CSc2n[nH]c(-c3ccco3)n2)cc1`, the activity change, negative = inhibition was 0.0598%.

Turning to `CN1C(=O)c2cccc3c(N)ccc(c23)C1=O`, the activity change, negative = inhibition was 0.398%.

In the case of `CCn1c(CNc2ccc(OC)cc2)nnc1SCC(=O)c1ccc(OC)cc1`, the activity change, negative = inhibition was -36.8% (active).

Regarding `Cc1ccccc1NC(=O)N1CCCC1C(=O)NCc1ccccc1` (stereo not drawn), the activity change, negative = inhibition is 2.24%.

On to `CCCCC/C=C\C/C=C\CCCCCCCCCC(=O)NCC(=O)O`, for which the activity change, negative = inhibition is 1.59%.

For `Cc1ccc(Cn2c(C)c3cnn(CC(=O)NCc4ccccn4)c(=O)c3c2C)cc1`, the activity change, negative = inhibition was 0.293%.

As to `CC1C(=O)C(C)C(c2ccc(O)cc2)NC1c1ccc(O)cc1` (stereo not drawn), the activity change, negative = inhibition is -1.45%.

Regarding `CCCN1CCC(=O)N(C(CSc2ccc(C)cc2)Cc2ccccc2)CC1` (stereo not drawn), the activity change, negative = inhibition is 2.31%.

With `COc1cc(Cl)c(C)cc1NC(=O)CN1CCCCCC1`, the activity change, negative = inhibition was 0.688%.

Take `CN(Cc1ccc(F)cc1Cl)S(=O)(=O)c1cccs1`: the activity change, negative = inhibition was -12.4%.

Regarding `Cc1cc(C)cc(NC(=O)NCc2ccccn2)c1`, the activity change, negative = inhibition is -0.5%.

Regarding `COC(=O)C/C=C/[C@@H](C)[C@H](NC(=O)OCC(Cl)(Cl)Cl)c1ccccc1`, the activity change, negative = inhibition was -1.95%.

On to `Cc1ccc(CSCCNC(=O)CN(c2ccc(F)cc2)S(C)(=O)=O)cc1`, for which the activity change, negative = inhibition was -1.38%.

For `CN(C)c1ccc(-c2nc(NCCN3CCOCC3)c3ccccc3n2)cc1`, the activity change, negative = inhibition is -0.456%.

Consider `COc1cc(OC)c2c(c1C(CCN1CCCCC1)c1ccc(N(C)C)cc1)OC(=O)CC2c1ccc(N(C)C)cc1` (stereo not drawn), for which the activity change, negative = inhibition was 0.0898%.

As for `Cc1ccc(C2C3=C(Nc4[nH]n(-c5ccccc5)c(=O)c42)c2ccccc2C3=O)cc1` (stereo not drawn), the activity change, negative = inhibition is -44% (active).

In the case of `CC1(C)c2[nH]c3ccccc3c2C[C@H]2C(=O)N(N)CC(=O)N21`, the activity change, negative = inhibition was 2.07%.

`O=C1C2C3C=CC(C3)C2C(=O)N1c1ccc(-c2nc3ccccc3c(=O)o2)cc1` (stereo not drawn): the activity change, negative = inhibition is -9.8%.

Take `O=C1C[C@@H](c2ccc3ccccc3c2)N1S(=O)(=O)c1ccccc1[N+](=O)[O-]`: the activity change, negative = inhibition is 11.1%.

Regarding `CCCCn1c(SCC(=O)N2CCOCC2)nc2c1c(=O)n(C)c(=O)n2C`, the activity change, negative = inhibition was -0.5%.

Turning to `CC(=O)Nn1cc2c(=O)n(C)c(=O)n(C)c2c1`, the activity change, negative = inhibition is -0.0563%.

For `Cc1oc2c(c1C(=O)N1CCOCC1)C(=O)c1ccccc1C2=O`, the activity change, negative = inhibition was -40.8% (active).

For `O=C1C(Cl)=C(N2CCOCC2)C(=O)N1c1ccccc1`, the activity change, negative = inhibition is 4.18%.

As to `Cc1cccc(C)c1NC(=O)CN1C(=O)C(C)Oc2ccccc21` (stereo not drawn), the activity change, negative = inhibition was 0.123%.

On to `CCN(CC)c1ccc2cc(C(N)=O)/c(=N\NC(=O)c3ccncc3)oc2c1`, for which the activity change, negative = inhibition is -7.4%.

With `Cc1cccc(OC(C)C(=O)N2CCc3ccccc3C2)c1` (stereo not drawn), the activity change, negative = inhibition was 3.66%.

For `COC(=O)N1C(/C=C/C=C/c2ccc(OC)cc2)=Cc2ccccc2C1CC(C)=O` (stereo not drawn), the activity change, negative = inhibition was -0.194%.

For the compound `Cc1cccc(OCCC(=O)Nc2ccccc2C(N)=O)c1`, the activity change, negative = inhibition is -1.3%.

Take `Nc1ccc2nc3c(=O)[nH]c(=S)[nH]c3nc2c1`: the activity change, negative = inhibition is -35.7% (active).

For the compound `COc1ccc(NC(=O)C2CCC(CNC(=O)[C@@H]3Cc4ccccc4CN3)CC2)cc1` (stereo partly drawn), the activity change, negative = inhibition was 0.0857%.

Turning to `Cc1cccc2[nH]c(CN(C)C(=O)C3CCC(=O)N(CCc4ccccc4)C3)nc12` (stereo not drawn), the activity change, negative = inhibition was 2.15%.

On to `COc1ccc(OC)c(-n2cc3c(=O)n(C)c(=O)n(C)c3c2)c1`, for which the activity change, negative = inhibition is -33.3% (active).

Take `Oc1ccc2ccccc2c1C=Nc1ccccc1`: the activity change, negative = inhibition is -34.9% (active).

With `CC1(C)Cc2ccccc2-c2[nH]c(=S)[nH]c(=O)c21`, the activity change, negative = inhibition is 2.14%.

For the compound `COc1ccc2c(c1)C=CC1(O2)N(CCO)c2ccccc2C1(C)C` (stereo not drawn), the activity change, negative = inhibition was -47.2% (active).

Turning to `Cc1nn(C)cc1/C=C1\CCC/C(=C\c2cn(C)nc2C)C1=O`, the activity change, negative = inhibition was -3.28%.

Turning to `COc1ccc(C2Nc3ccccc3C(=O)N2Cc2ccccc2)cc1Cn1nnc2ccccc21` (stereo not drawn), the activity change, negative = inhibition was -34.4% (active).

`C=CC1=C2C=C(C3CC3)N(C(CO)CO)C=C2C(=O)C(C)(OC(=O)c2ccco2)C1=O` (stereo not drawn): the activity change, negative = inhibition is -18.7%.

In the case of `CCOc1ccc(CCNC(=O)Nc2ccccc2)cc1OCC`, the activity change, negative = inhibition was 1.61%.

On to `O=C(Nc1nnc(S(=O)(=O)N2CCCCCC2)s1)c1cccc(Br)c1`, for which the activity change, negative = inhibition is -13.3%.

On to `COc1cccc(C(=O)Nc2nnc(S(=O)(=O)N3CCCCC3)s2)c1`, for which the activity change, negative = inhibition was -31.6% (active).

Consider `O=C1Nc2ccc([N+](=O)[O-])cc2C1=Nc1cccc(CO)c1`, for which the activity change, negative = inhibition was -33% (active).

As to `CCCC(=O)N1CCC(CCC(=O)NC2CC2)CC1`, the activity change, negative = inhibition was 0.0768%.

On to `COc1ccc2cc(S(=O)(=O)Nc3ccccn3)ccc2c1`, for which the activity change, negative = inhibition is 0.329%.

On to `COc1ccc(-c2ccc(C3C4C=CCCC4(C)C(=O)N3Cc3ccccc3)c(F)c2)cc1OC` (stereo not drawn), for which the activity change, negative = inhibition was 2.19%.

For `Cc1cc(C)cc(C#CC2C=CC(Oc3ccc(C4CCCC4)cc3)C(CO)O2)c1` (stereo not drawn), the activity change, negative = inhibition is -0.466%.

`COc1ccccc1S(=O)(=O)c1c(C)cc(C)[nH]c1=O`: the activity change, negative = inhibition was 0.55%.

`COc1ccc(-c2ccc(OC)c(C3C4C=CCC(C)C4C(=O)N3Cc3ccccc3)c2)cc1C` (stereo not drawn): the activity change, negative = inhibition is -0.316%.

Take `COC1=C(N2CCOCC2)C(=O)c2ccccc2C1=O`: the activity change, negative = inhibition is -31.1% (active).

For `COc1ccc(-c2c3c(=O)n(C)c(=O)n(C)c3cn2-c2cccc(OC)c2)cc1`, the activity change, negative = inhibition was 3.67%.
